Results reported in PubChem BioAssay (EPA / NIEHS).
Values joined by “and” are separate entries in the source; they are usually repeats but may differ in a detail not shown here. Equal entries are not always repeated. Inconclusive results are not listed. Active and inactive are the calls of the source. Rule for the calls: active = hit-call score of the fitted dose curve at least 0.9, where 1 is the maximum; inconclusive = response in the unintended direction; inactive = score below 0.9.

Biological target: rat Serotonin, 5-Hydroxytryptamine Receptor (5HT), Non-Selective Binding, Htr1a (gene 24473) (UniProt P19327)
Experiment: NVS_GPCR_r5HT_NonSelective: NovaScreen (NVS) G Protein-Coupled Receptor Assay for rat Serotonin, 5-Hydroxytryptamine Receptor (5HT), Non-Selective Binding (AID 2283295)
How it was run: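 Radioligand displacement on rat cortical membranes, 1 h incubation, filter-based scintillation counting. Primary duplicates at 25 uM, actives retested in concentration series; loss of signal fitted against DMSO as baseline.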

Chain of rat Serotonin, 5-Hydroxytryptamine Receptor (5HT), Non-Selective Binding, Htr1a (gene 24473) (P19327 whole entry, looked up): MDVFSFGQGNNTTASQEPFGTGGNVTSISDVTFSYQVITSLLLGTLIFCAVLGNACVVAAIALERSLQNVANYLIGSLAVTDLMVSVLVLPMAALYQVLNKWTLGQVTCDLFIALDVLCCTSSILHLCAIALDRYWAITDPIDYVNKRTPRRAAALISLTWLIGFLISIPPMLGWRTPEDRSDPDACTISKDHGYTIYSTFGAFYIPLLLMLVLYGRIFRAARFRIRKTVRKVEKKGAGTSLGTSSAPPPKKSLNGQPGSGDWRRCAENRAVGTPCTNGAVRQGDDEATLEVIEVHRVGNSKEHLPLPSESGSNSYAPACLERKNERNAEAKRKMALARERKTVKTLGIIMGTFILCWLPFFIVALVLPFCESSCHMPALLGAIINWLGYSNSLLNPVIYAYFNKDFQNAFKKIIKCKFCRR

| SMILES | outcome | AC50 |
| --- | --- | --- |
| COc1nc(NC(C)C)nc(NC(C)C)n1 | inactive | – |
| C=CCC1=C(C)[C@@H](OC(=O)[C@@H]2[C@@H](C=C(C)C)C2(C)C)CC1=O | inactive | – |
| CS/C(C)=N/OC(=O)N(C)SN(C)C(=O)O/N=C(\C)SC | inactive | – |
| O=C(Nc1ccccc1)Nc1ccnc(Cl)c1 | – | 17 µM (active) |

Biological target: rat Corticotropin Releasing Factor Receptor (CRF), Crhr1 (gene 58959) (UniProt P35353)
Experiment: NVS_GPCR_rCRF: NovaScreen (NVS) G Protein-Coupled Receptor Assay for rat Corticotropin Releasing Factor Receptor (CRF) (AID 2283300)
How it was run: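 Rat cortical membranes used as receptor source in a radioligand competitive displacement binding assay; scintillation read 2 h after dosing. Primary screen run in duplicate at 25 uM; loss of signal versus DMSO baseline indicates binding.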

Chain of rat Corticotropin Releasing Factor Receptor (CRF), Crhr1 (gene 58959) (P35353 whole entry, looked up): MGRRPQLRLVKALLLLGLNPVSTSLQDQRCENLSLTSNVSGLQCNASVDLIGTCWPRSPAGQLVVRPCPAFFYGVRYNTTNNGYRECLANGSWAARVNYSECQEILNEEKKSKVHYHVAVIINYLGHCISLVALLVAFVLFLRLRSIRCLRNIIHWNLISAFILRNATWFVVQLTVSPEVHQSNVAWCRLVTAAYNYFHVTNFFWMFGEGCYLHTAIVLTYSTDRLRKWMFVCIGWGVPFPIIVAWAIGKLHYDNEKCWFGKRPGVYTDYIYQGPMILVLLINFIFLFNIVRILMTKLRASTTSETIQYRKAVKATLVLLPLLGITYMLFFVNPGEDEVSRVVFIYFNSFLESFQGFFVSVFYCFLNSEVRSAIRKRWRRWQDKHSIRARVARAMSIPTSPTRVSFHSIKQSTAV

| SMILES | outcome |
| --- | --- |
| CCNc1nc(Cl)nc(NC(C)C)n1 | inactive |
| CNC(=S)S | inactive |
| N#Cc1nn(-c2c(Cl)cc(C(F)(F)F)cc2Cl)c(N)c1S(=O)C(F)(F)F (stereo unspecified) | inactive |

Biological target: rat Histamine Receptor (H3), Hrh3 (gene 85268) (UniProt Q9QYN8)
Experiment: NVS_GPCR_rH3: NovaScreen (NVS) G Protein-Coupled Receptor Assay for rat Histamine Receptor (H3) (AID 2283303)
Description: NVS_GPCR_rH3 is a biochemical, single-readout assay that uses extracted gene-proteins from Rat forebrain membranes in a tissue-based cell-free assay. Measurements were taken 1 hour after chemical dosing in a 48-well plate.NVS_GPCR_rH3 is one of one assay component(s) measured or calculated from the NVS_GPCR_rH3 assay. It is designed to make measurements of radioligand binding, a form of binding reporter, as detected with scintillation counting signals by Filter-based radiodetection technology.Data from the assay component NVS_GPCR_rH3 was analyzed into 1 assay endpoint. This assay endpoint, NVS_GPCR_rH3, was analyzed in the positive analysis fitting direction relative to DMSO as the negative control and baseline of activity. Using a type of binding reporter, loss-of-signal activity can be used to understand changes in the binding as they relate to the gene Hrh3. Furthermore, this assay endpoint can be referred to as a primary readout, because the performed assay has only produced 1 assay endpoint. To generalize the intended target to other relatable targets, this assay endpoint is annotated to the gpcr intended target family, where the subfamily is rhodopsin-like receptor.
Binding assays used specific radioligands (tritiated, iodinated) with non-radioactive competitive displacement ligands in agonist or antagonist protocols (as indicated) and various reference compounds and inhibitors to titrate specific binding to receptors and transporters. Most enzyme assays (CYPs, kinases, phosphatases, proteases, HDACs) used recombinant protein and specific substrates (fluorescence mostly, some colorimetric and radioactive) and inhibitors, followed by a biochemical separation of substrate and product. All assays for the biochemical HTS were initially run in duplicate at a single concentration (10 uM for CYP450 assays and 25 uM for all others). Assay-chemical combinations meeting a pre-defined threshold (e.g., 30% inhibition and other criteria defined below) were then run in singleton concentration-response format with maximum concentration of 20 uM for CYPs and 50 uM for all others. Each assay was run with positive and negative controls, and concurrent controls on every plate. The follow-up (secondary) screen tested active chemical-pairs in concentration series, as well as a few additional assays not tested in the primary screen, some selected negative inactives, and several cases re-run in the concentration series for confirmatory purposes.

Chain of rat Histamine Receptor (H3), Hrh3 (gene 85268) (Q9QYN8 whole entry, looked up): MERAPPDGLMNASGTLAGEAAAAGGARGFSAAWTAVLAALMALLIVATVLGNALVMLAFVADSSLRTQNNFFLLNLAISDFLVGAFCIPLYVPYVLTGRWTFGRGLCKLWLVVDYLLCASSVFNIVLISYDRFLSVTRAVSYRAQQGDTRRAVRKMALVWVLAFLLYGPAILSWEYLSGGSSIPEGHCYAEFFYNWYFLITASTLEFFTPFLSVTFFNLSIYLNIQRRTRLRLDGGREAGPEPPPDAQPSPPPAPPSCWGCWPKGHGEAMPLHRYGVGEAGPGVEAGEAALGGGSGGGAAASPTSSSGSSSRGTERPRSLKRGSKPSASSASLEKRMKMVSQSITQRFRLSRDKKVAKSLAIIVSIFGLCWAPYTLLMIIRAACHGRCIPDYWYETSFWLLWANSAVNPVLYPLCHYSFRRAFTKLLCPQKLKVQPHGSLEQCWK

| SMILES | outcome | AC50 |
| --- | --- | --- |
| N#CC(CCc1ccc(Cl)cc1)(Cn1cncn1)c1ccccc1 (stereo unspecified) | inactive | – |
| CCCCNC(=O)OCC#CI | – | 4.99 µM (active) and 6.92 µM (active) |
| CS/C(C)=N/OC(=O)N(C)SN(C)C(=O)O/N=C(\C)SC | – | 2 µM (active) |
| Cc1ccc(-c2c(Cl)nc(C#N)n2S(=O)(=O)N(C)C)cc1 | – | 5.9 µM (active) |
